Screens from PubChem.
Rows were chosen to be rich in hits. Some 4% of all compounds tested hit in one or more screens of this group.
TWEAK Fn14 block: blocks TWEAK-Fn14 interaction in a reporter cell assay; TWEAK-stimulated Fn14 reporter cells, luciferase luminescence, 8 h; inhibition, % at 10 µM; 2% of 360,000 active; in the data active means inhibition above about 50%
KKLEB cytotox: counter-screen for CF NF-kB inhibitors: cytotoxicity; KKLEB CF airway cells viability, ATPlite luminescence, overnight; active compounds read low; cells stimulated with P. aeruginosa culture filtrate; activity change (cytotoxicity), % at 5 µM; 0.36% of 360,000 active; AID 602141;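 active means corrected activity change at or below -50% at 5 µM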
Peg3 promoter: reduces Peg3 promoter-driven luciferase expression in HeLa. HeLa PEG-Prom luciferase reporter, luminescence, overnight. AID 588405. 1.7% of 360,000 active. inhibition, % at 20 µM;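 active means inhibition of at least 50% at 20 µM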
TROY signal inh: blocks TROY-dependent signaling in reporter cells. Q293 LMP1-TROYcd NF-kB luciferase reporter, 4 h. inhibition, % at 10 µM. 0.98% of 360,000 active. AID 1347056;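 active means compounds whose plate-normalised and pattern-corrected inhibition of the luciferase reporter signal at the single screening dose is 50% or more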
HIF-2a block: blocks HIF-2a reporter activity; 786-0 RCC cells HIF-2a reporter, luciferase luminescence, overnight; inhibition, % at 18.8 µM; 0.72% of 360,000 active; AID 624352;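 active means inhibition of the luminescence signal of 40% or more relative to plate controls, in a single-dose primary screen at 18.75 µM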
CF NFkB block: inhibitors of cystic fibrosis induced NF-kB; inhibition, % at 5 µM; 0.86% of 360,000 active; KKLEB NF-kB-GFP reporter, PAF-induced, GFP fluorescence overnight;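 active means at least 50% inhibition at 5 µM, scaled per plate between neutral and stimulator controls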;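 further: PAF is a Pseudomonas aeruginosa culture filtrate used as stimulus; plate controls were PAF-stimulated DMSO wells for no effect and unstimulated DMSO wells for full effect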
* = called active by the depositor; . = not tested or not shown.

SMILES | TWEAK Fn14 block | KKLEB cytotox | Peg3 promoter | TROY signal inh | HIF-2a block | CF NFkB block
O=C(OCC(=O)N1CCN(C(=O)c2ccco2)CC1)c1ccccc1C(=O)c1ccccc1 | 79* | 2 | 7 | . | 22 | 4
C[C@H](c1ccccc1)N1C[C@@H](COCc2ccccc2)Oc2cc(N3CC[C@H](N(C)C)C3)ccc2S1(=O)=O | 1 | . | . | 1 | -19 | .
CCC(=O)NC(c1ccccc1OC)c1ccc2cccnc2c1O (centres undefined) | 16 | -2 | 47 | 7 | 13 | -9
COc1cccc(Nc2nc(C(N)COCc3ccccc3)cs2)n1 (centres undefined) | -51 | -25 | 48 | 2 | 9 | 23
CS(=O)(=O)c1ccc2nc(NC(=O)CN3CCC(Cc4ccccc4)CC3)sc2c1 | 33 | 4 | 12 | -2 | 11 | 4
Cc1cc(NC(=O)CN(C)CC(=O)Nc2ccc(F)c(F)c2F)no1 | 2 | 9 | 9 | 14 | 5 | -22
CN(C)S(=O)(=O)c1ccc(C(=O)Nc2nc(-c3cc4ccccc4o3)cs2)cc1 | -16 | -13 | -29 | 51* | -2 | 30
CC12CNCC(C)(CN(C(c3ccccc3)c3ccccc3)C1)C2 | -5 | -6 | 81* | 18 | -1 | 5
O=[N+]([O-])c1ccc(O)c(/C=N\N=C2c3ccccc3-c3ccccc32)c1 | 49 | -51* | 22 | -4 | -34 | 48
COc1cc(-c2cnc3c(NC=O)cc(-c4ccccc4Cl)cn23)cc(OC)c1OC | 59* | -20 | -1 | 44 | 2 | 31
Cc1ccc([N+](=O)[O-])cc1N(CC(=O)Nc1ccc(S(=O)(=O)Nc2cccc(C(F)(F)F)c2)cc1)S(C)(=O)=O | 85* | -7 | 39 | 70* | 14 | -2
O=C(NC1CCCC1)C(c1ccc(F)cc1)N(Cc1ccc(Cl)cc1)C(=O)CCl (centres undefined) | 6 | 10 | 62* | 11 | 18 | 11
CN1CCN(C(=O)CCCN2C(=O)/C(=C/c3ccccc3)SC2=S)CC1 | -13 | -6 | 25 | -15 | 28 | 11
Fc1ccc(NC(=S)NCc2ccccc2)cc1 | 107* | 1 | -29 | 13 | -15 | -4
N=c1n(CCCOc2ccc(Br)cc2)c2ccccc2n1CC(N)=O | -6 | -11 | 60* | 7 | 7 | 0
Cc1ccc2nc(NC(=O)c3ccc(OCC4CCCO4)cc3)sc2c1 (centres undefined) | 90* | 1 | -40 | 37 | -170 | -18
COc1ccc(NC(=O)c2cc(-c3cccnc3)nc3ccc(C)cc23)cc1OC | -9 | -20 | 5 | -25 | 7 | -17
Cn1c(=O)c2c(ncn2CC(=O)OCC(=O)NNC(=O)c2ccc(Cl)cc2)n(C)c1=O | 7 | 2 | -6 | -5 | 3 | 14
Cc1cccc2c1c1ccc3c(c1n2C)C(=O)C=CC3=O | 20 | -1 | 93* | 4 | 6 | 0
COc1ccc(/C=C2\SC(=S)N(CCC(=O)Nc3ccc(C(=O)O)cc3)C2=O)cc1 | -40 | -2 | -1 | -37 | 8 | 6
COc1cccc(C(NC(C)=O)c2ccc3cccnc3c2O)c1 (centres undefined) | 15 | 19 | 47 | 10 | 16 | -10
O=C(COC(=O)c1ccc2[nH]c3c(c2c1)CCCC3)Nc1ccc(Cl)cc1Cl | -31 | -14 | 15 | 17 | -3 | 16
CC[n+]1c(C)sc2c(C)cc(C)cc21 | -3 | 3 | -1 | -10 | 10 | -13
CC(C)(C)C(=O)N1CCc2cc(-c3csc(N)n3)ccc21 | 67* | 0 | -29 | 24 | -15 | -5
O=S(Cc1ccc(Br)cc1)Cc1nnc(SCc2c(F)cccc2Cl)n1-c1ccccc1 (centres undefined) | 48 | 3 | 8 | 22 | 20 | 12
CN1C(=O)NC(c2ccccc2)C2=C1CN(c1ccc3ccccc3c1)C2=O (centres undefined) | 34 | 12 | -6 | 53* | -26 | -11
COc1ccc(/C=N/Nc2ncnc3c2[nH]c2ccc(C)cc23)c(OC)c1OC | -51 | -7 | 73* | -20 | -10 | 9
COc1ccc(CC(=O)N/N=C/c2cccnc2)cc1OC | 13 | 6 | 21 | -9 | 6 | 27
COc1ccc(CC(=O)Nc2cccc(S(=O)(=O)N3CCCCCC3)c2)cc1OC | 53* | -10 | 19 | 35 | 21 | -2
